High-throughput results deposited in PubChem by National Center for Advancing Translational Sciences (NCATS).
G9a inh: G9a (human) methyltransferase inhibition; 350,000 tested, 8.8% active; AID 504332; Potency, µM (highest dose often 102 µM), for inactives: at the highest dose activity, negative = inhibition, hits mostly inhibitors; Q96KQ7; G9a H3K9 monomethylation, AlphaScreen, 2 h; also: % is scaled to controls: 0 for no effect and ±100 for the full control effect; nearly all actives have a fitted effect of over 75% in size
Target sequence (Q96KQ7 913-1193 limits assumed): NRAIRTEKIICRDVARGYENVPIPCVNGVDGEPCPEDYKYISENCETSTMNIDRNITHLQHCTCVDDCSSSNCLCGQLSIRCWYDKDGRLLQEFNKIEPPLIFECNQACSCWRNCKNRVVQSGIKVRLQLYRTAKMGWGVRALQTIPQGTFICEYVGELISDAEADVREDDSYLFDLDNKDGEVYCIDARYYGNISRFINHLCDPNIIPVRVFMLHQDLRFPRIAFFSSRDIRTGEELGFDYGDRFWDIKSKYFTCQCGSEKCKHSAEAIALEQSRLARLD
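G9a (20 nM) preincubated 15 min RT with compounds, then 500 nM biotinylated H3K9 peptide and 20 uM SAM added; 2 h RT reaction. Monomethyl-H3K9 product detected by AlphaScreen with anti-H3K9me1 antibody, streptavidin donor and anti-rabbit IgG acceptor beads.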
JMJD2A Tudor inh: inhibitors of human JMJD2A Tudor domain. Potency, µM (top dose mostly 114 µM), without a hit: at the top dose activity change, negative = inhibition, usual class: inhibitors. 390,000 tested, 4.4% active. AlphaScreen JMJD2A-Tudor / H3K4me3 peptide binding. AID 504339. O75164; also: % is scaled to controls: 0 for no effect and ±100 for the full control effect; nearly all actives have a fitted effect of over 50% in size
BAZ2B block: BAZ2B (human) inhibition; Q9UIF8; AlphaScreen BAZ2B-H3K14Ac peptide displacement; Potency, µM (doses to about 114 µM), for the others: at the top dose activity change, negative = inhibition, hits mostly inhibitors; 360,000 tested, 4.4% active; also: % is scaled to controls: 0 for no effect and ±100 for the full control effect; nearly all actives have a fitted effect of over 60% in size
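AlphaScreen displacement: compounds (up to 110uM) incubated 30 min at room temperature with a preformed 50 nM BAZ2B/50 nM biotinylated H3K14Ac peptide complex in PBS pH 7.4 with Tween-20. Donor and acceptor beads at 10 ug/mL final added, 20 min light-protected before reading.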
12-LOX inh: blocks human arachidonate 12S-lipoxygenase; 580,000 tested, 1.1% active; P18054; Potency, µM (highest dose often 108 µM), for the others: at the highest dose activity change, negative = inhibition, usual class: inhibitors; AID 1671190; purified 12hLO, xylenol orange hydroperoxide absorbance; also: % is scaled to controls: 0 for no effect and ±100 for the full control effect
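Hydroperoxide product was detected by ferrous iron/xylenol orange as the 573 to 405 nm absorbance ratio. Arachidonic acid at 40 uM (final) was turned over for 30 min at room temperature by 150 nM human 12hLO, pH 7.0 Hepes buffer, after 15 min compound preincubation.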
HP1b chromo inh: blocks HP1-beta chromodomain binding to methylated histone tails. AlphaScreen HP1-beta / biotin-H3K9me3 peptide binding. 390,000 tested, 0.56% active. Potency, µM (series often up to 114 µM), inactives show at the top dose activity change, negative = inhibition, most hits filed as inhibitors; also: nearly all actives have a fitted effect of over 70% in size
Target sequence (P83916 whole entry, looked up): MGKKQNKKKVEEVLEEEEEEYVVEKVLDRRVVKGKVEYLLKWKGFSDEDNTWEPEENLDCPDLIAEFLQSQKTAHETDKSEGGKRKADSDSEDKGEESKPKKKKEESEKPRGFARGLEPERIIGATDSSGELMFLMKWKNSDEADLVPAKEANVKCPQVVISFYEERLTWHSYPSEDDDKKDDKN
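Compound inhibition of the preformed complex between 50 nM HP1-beta and 50 nM biotinylated H3K9me3 peptide was read by AlphaScreen. Buffer was PBS pH 7.4 with 0.01% Tween-20. Incubations ran 30 min at room temperature, with 10 ug/mL donor/acceptor beads.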
Sfp PPTase inh: Sfp phosphopantetheinyl transferase inhibition. Q9F4F7. Potency, µM, without a hit: largest response in the series, negative = inhibition, usual class: inhibitors. 310,000 tested, 3.5% active. Biochemical Sfp PPTase activity, qHTS. AID 1490;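 also: the enzyme is Sfp with the accession as filed and its product quenches rhodamine fluorescence; 0% = enzyme reaction without inhibitor and -100% = no enzyme wells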
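After 15 min at room temperature with compound, 15 nM Sfp received 5 uM rhodamine-CoA plus 12.5 uM BHQ-2-ybbR (50 mM Hepes pH 7.6, 10 mM MgCl2). Rate came from the fluorescence difference over 30 min, ex 525/em 598 nm.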
The depositor's hits bear a star; ? = inconclusive; / = not tested or not shown; [ ] = remark or other dose. In the library only some 8.7% were active in any assay of this set; here they are far more common. Calls follow the shape of the dose curve; as a rule, active = well fitted curve in the direction sought with a large enough effect; inconclusive = small, poorly fitted or top-dose-only effect, or another doubt; inactive = no such curve, though single readings can be large; an effect the other way counts as inactive or inconclusive. Potency is read from the fitted curve at half-maximal effect.

SMILES | G9a inh | JMJD2A Tudor inh | BAZ2B block | 12-LOX inh | HP1b chromo inh | Sfp PPTase inh
CC(=O)c1ccccc1O | / | / | / | 3%[176 µM] | / | /
Cc1nc2ccccc2c(C)c1C(=O)OCC(=O)NCC1CCCO1 (stereo unspecified) | / | / | / | -24% | / | /
CCN(CC)c1ccc(NS(=O)(=O)c2ccc(OC)cc2)cc1 | 16µM* | -3% | 40µM* | -17% | 25% | -16%
CCOC(=O)C1=C(C)N(C)C(=S)NC1c1ccccc1 (stereo unspecified) | 12%[59 µM] | -13% | -4% | -27% | 15% | 2%
Clc1cccc(Cc2c(-c3ccco3)nc3ccc(Cl)cn23)c1 | / | / | / | 22µM* | / | /
COC(=O)CCS(=O)(=O)c1ccc(Cc2ccc(S(=O)(=O)CCC(=O)OC)cc2)cc1 | / | / | / | -34% | / | /
O=C(CSc1ncccn1)NCCC1=CCCCC1 | -12% | -6% | 5% | 1% | 23% | /
CCOCC(=O)N1CCC(Nc2nccnc2OC)CC1 | / | / | / | 36% | / | /
Cc1cc(NC(=O)CN2CCN(c3ncccn3)CC2)on1 | / | / | / | 4% | / | /
COCCN1CC2(CCCN(C(=O)c3ccccc3-n3cncn3)C2)CCC1=O (stereo unspecified) | / | / | / | 56% | / | /
Cc1cccc(NC(=O)c2ccccn2)c1C | ? | 7.9µM* | -4% | ? | 8% | 3%
CCOc1cc(C2C(C(=O)c3ccco3)=C(O)C(=O)N2CCc2ccccc2)ccc1O (stereo unspecified) | ? | ? | ? | -28% | 41% | 13%
Cc1cc(C(=O)N(Cc2ccc(C(N)=O)cc2)C2CC2)sc1C | / | / | / | 30% | / | /
NC(=O)c1ccc(N=Cc2c(O)ccc3ccccc23)cc1 | / | ? | / | -16% | 5% | /
CCn1c(C)c(C)c2cc(C(=O)Nc3cccc(Cl)c3)ccc21 | 79µM* | -31%[57.1 µM] | -11%[57.1 µM] | 0% | -8% | 21%
COc1ccc(S(=O)(=O)Nc2ccncc2)c(C)c1C | 9% | 11% | -6% | 6% | 38% | 89µM*
CCOC(=O)C1=C(O)/C(=C/c2cc(OC)c(O)c(OC)c2)SC1=Nc1ccc(OC)cc1 | 8.9µM* | -21% | -34% | -17% | 9% | -24%
O=C(Nc1ccc(N2CCN(C(=O)c3cccs3)CC2)c(Cl)c1)c1ccco1 | -1% | -12% | -3% | 26% | 17% | 1%
O=C(NC(=O)c1ccc(F)cc1F)Nc1ccc(Cl)cc1 | 45µM* | -13% | -10% | 5% | 43% | 16%
CC(=O)Nc1ccc(S(=O)(=O)N[C@H]2CO[C@H]3[C@@H]2OC[C@@H]3n2nnnc2Oc2ccc3c(c2)OCO3)cc1 | / | / | / | 1% | / | /
O=C(c1ccc(C(=O)N2CCOCC2)nc1)N1CCOCC1 | ? | 40µM* | 2% | ? | 5% | 21%
Cc1ccc(C)c(-n2c(-c3ccco3)n[nH]c2=S)c1 | / | 8.9µM* | / | -53% | -23% | /
Cc1c(Cl)cccc1NC(=O)N1CCCC(Cn2cnc3cccnc32)C1 (stereo unspecified) | / | / | / | 26% | / | /
N#Cc1ccc(S(=O)(=O)N2CCC3(CC2)CC(CC(=O)N2CCOCC2)CCO3)cc1 (stereo unspecified) | / | / | / | 53% | / | /
CC1=C(C(=O)Nc2ccccc2)C(c2ccc[nH]2)n2ncnc2N1 (stereo unspecified) | ? | 22µM* | 8.9µM* | -8% | -28%[57 µM] | /
SMILES | G9a inh | JMJD2A Tudor inh | BAZ2B block | 12-LOX inh | HP1b chromo inh | Sfp PPTase inh
CC[C@@]1(C(=O)OC)N[C@H](CN(C)C(=O)COC)[C@@H]2C(=O)N(C)C(=O)[C@@H]21 | / | -3% | / | 5µM* | 41% | /
O=S(=O)(NC[C@H]1OC[C@@H](NCc2cccnc2)[C@@H]1O)c1ccccc1 | / | / | / | -7%[176 µM] | / | /
COc1ccc(NC(=S)Nc2ccc3nc(C)c(C)nc3c2)cc1 | 45µM* | -14% | 0% | -19% | 8% | -17%
COc1ccccc1Nc1nnc(SCC(=O)N2CC(=O)Nc3ccccc32)s1 | 50µM* | -18% | -2% | 3% | 19% | 8%
O[C@@H]1C[C@@H](c2nnc3n2CCN(Cc2ccc4c(c2)CCO4)C3)N(Cc2cccnc2)C1 | / | / | / | 52% | / | /
CCOC(=O)C1=C(C)N=C2SC=C(CC(=O)NCc3ccco3)N2C1c1ccccc1Cl (stereo unspecified) | / | / | / | 8% | / | /
CS(=O)Cc1cccc(C(=O)NC2CCCCC2)c1 (stereo unspecified) | / | / | / | -23% | / | /
Cc1ccc(N/C=C(\C#N)c2ccc(OCCCF)cc2)cc1 | 45µM* | -16% | ? | -8% | 6% | 26%
CNC(=O)c1sc(-c2cccs2)nc1C | 45µM* | 0% | / | ? | 28% | 12%
COC(=O)c1c(NC(=O)COc2cccc(C(F)(F)F)c2)sc2c1CCCC2 | 8.9µM* | -5% | 1% | -21% | 0% | /
COCCN(C(=O)CSc1nnc(-c2ccncc2)n1C)c1c(N)n(CC(C)C)c(=O)[nH]c1=O | / | -9% | / | -7% | 41% | /
CCC(=O)Nc1cc(Cl)ccc1C(=O)O | -4%[59 µM] | 79µM* | ? | -19% | 26% | 15%
CC1(C)CNC(=O)c2sc(NC(=O)CN3CCOCC3)nc2C1 | -13%[59 µM] | 20µM* | 3% | -23% | 45% | -1%
O=C(Oc1cccc(C(=O)N2CCOCC2)c1)c1ccc(Br)cc1 | -10%[59 µM] | -14% | 23% | -1% | 17% | 13%
COc1ccc(NC(C)C(=O)N/N=C/c2c(O)ccc3ccccc23)cc1 (stereo unspecified) | 45µM* | -13% | 0% | 0% | 50% | 17%
N#Cc1ccc(C(=O)NCC2CCN(C(=O)C(=O)c3cccs3)CC2)cc1 | / | / | / | -8% | / | /
Cc1cccc(C)c1Nc1c(-c2ccsc2)nc2ccc(Cl)cn12 | ? | -30% | -31% | -24% | 29% | /
Cc1cccn2c(Nc3ccccc3)c(-c3cccs3)nc12 | -36%[59 µM] | ? | -25% | -7% | 64% | /
COc1ccc(NC2CCN(C3CC(=O)N(c4ccc(F)c(Cl)c4)C3=O)CC2)cc1 (stereo unspecified) | ? | ? | 45µM* | 15% | ? | -20%
Cc1onc(-c2ccccc2Cl)c1C(=O)O/N=C(\N)c1cccc([N+](=O)[O-])c1 | / | / | / | -31% | / | /
